IL-1B inflam inh: inhibitors of inflammasome signaling (IL-1 beta secretion); THP-1 LPS/ATP IL-1B secretion, AlphaLISA, 16 h; active compounds read low; activity change, % at 57.5 µM; 4.7% of 360,000 active; in the data active means activity change below about -50%; inconclusive means mostly about -30% to -49%
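THP-1 cells pretreated 1 hr with compounds (up to 57.5 uM final), then stimulated with LPS (250 ng/mL final) plus ATP (1.25 mM final); secreted IL-1B measured by AlphaLISA after 16 hr, decreased signal indicating inhibition.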
DT40 TDP1 CPT: growth inhibition of DT40 Tdp1-/-;hTDP1 cells with camptothecin (screen for TDP1 inhibitors) | chicken DT40 Tdp1-/-;hTDP1 cells + 20 nM CPT, ATP luminescence, 48 h | Potency, µM (doses to about 46.2 µM), for inactives: at the highest dose activity change, negative = growth inhibition, hits mostly inhibitors | 12% of 420,000 active | AID 686979; further: potency means the concentration at half of the fitted maximal effect; nearly all actives have a fitted effect of over 55% in size
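Chicken DT40 Tdp1-/- cells stably complemented with human TDP1 were seeded at 400 cells/well in medium containing 20 nM camptothecin, exposed to pin-transferred compounds, and grown at 37 °C for at least 48 hr. Viability was read as ATP luminescence.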
ELG1 DNA repair: ELG1-dependent DNA repair inhibition | 2.3% of 330,000 active | HEK293T ELG1-luciferase reporter, luminescence, 16 h; DNA damage induced by 5-fluorouridine | Potency, µM (doses to about 46.1 µM), inactives show at the highest dose activity change, negative = inhibition, usual class: inhibitors; further: potency means the concentration at half of the fitted maximal effect; nearly all actives have a fitted effect of over 55% in size
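HEK293T cells expressing luciferase-tagged ELG1 (2,000/well) received 5-Fluorouridine plus compound or DMSO for 16 hr at 37 °C. Luciferase was read by ONE-Glo luminescence after 30 min at room temperature.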
VP16 counter: counter-screen for ROR gamma inhibitors: Gal4-VP16 reporter; Drosophila S2 Gal4-VP16 UAS-luciferase, luminescence, 20 h; Potency, µM (series often up to 53.6 µM), for the others: at the highest dose activity, negative = inhibition, actives largely listed as inhibitors; 3.5% of 310,000 active; AID 2546;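 further: Gal4-VP16 expression switched on by copper sulfate through the metallothionein promoter; potency means the concentration at half of the fitted maximal effect; nearly all actives have a fitted effect of over 50% in size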
RORgamma inh: blocks mouse ROR gamma transcriptional activity; P51450; Drosophila S2 Gal4-RORgamma UAS-luciferase reporter, 20 h; Potency, µM (top dose mostly 53.6 µM), without a hit: top-dose activity change, negative = inhibition, most hits filed as inhibitors; 5.4% of 310,000 active; AID 2551; further: potency means the concentration at half of the fitted maximal effect; nearly all actives have a fitted effect of over 60% in size
Target sequence (P51450 whole entry, looked up, the tested form may be a part): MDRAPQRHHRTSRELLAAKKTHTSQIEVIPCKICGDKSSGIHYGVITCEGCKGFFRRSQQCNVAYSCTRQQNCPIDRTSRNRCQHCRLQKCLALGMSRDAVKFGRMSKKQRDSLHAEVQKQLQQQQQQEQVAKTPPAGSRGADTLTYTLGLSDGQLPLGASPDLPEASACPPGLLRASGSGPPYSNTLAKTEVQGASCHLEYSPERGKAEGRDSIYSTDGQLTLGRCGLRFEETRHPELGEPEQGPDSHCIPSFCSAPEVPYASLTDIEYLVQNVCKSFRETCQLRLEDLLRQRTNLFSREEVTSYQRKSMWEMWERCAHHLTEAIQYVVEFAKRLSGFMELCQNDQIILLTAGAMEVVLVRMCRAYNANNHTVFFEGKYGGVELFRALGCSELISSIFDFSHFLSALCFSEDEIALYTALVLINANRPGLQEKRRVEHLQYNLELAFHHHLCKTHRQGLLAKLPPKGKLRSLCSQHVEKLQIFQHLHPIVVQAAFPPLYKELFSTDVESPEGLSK
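ROR gamma transcriptional activity was tracked as Gal4-UAS luciferase output in stably transfected Drosophila Schneider cells, with compound added 1 hr before 700 uM copper sulfate induction and a 20 hr ambient-temperature incubation.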
TDP1 cell noCPT: qHTS for Inhibitors of human tyrosyl-DNA phosphodiesterase 1 (TDP1): qHTS in cells in absence of CPT. DT40 Tdp1-/- hTDP1 cells, no CPT, ATP luminescence, 48 h. Potency, µM (highest dose often 46.2 µM), inactives show top-dose activity change, negative = growth inhibition, most hits filed as inhibitors. 15% of 420,000 active; further: potency means the concentration at half of the fitted maximal effect; nearly all actives have a fitted effect of over 55% in size
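Cells were dispensed at 400 per well, compounds added by pin tool, plates incubated ≥48 hr at 37 °C, then CellTiter-Glo added for 30 min at room temperature before luminescence reading. Line: DT40 Tdp1-/- complemented with hTDP1; camptothecin omitted.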
The depositor's hits bear a star; ? = inconclusive; . = no result given; ! = a repeat was not active. Rows were chosen to be rich in hits. Some 21% of all compounds tested hit in one or more screens of this group. Unless noted, the call rests on the fitted dose curve; in most records, active means well fitted curve in the direction sought with a large enough effect; inconclusive means small, poorly fitted or top-dose-only effect, or another doubt; inactive means no such curve, though single readings can be large; an effect the other way counts as inactive or inconclusive. On the % scale 0 is the no-effect control and ±100 the full control effect.

SMILES	IL-1B inflam inh	DT40 TDP1 CPT	ELG1 DNA repair	VP16 counter	RORgamma inh	TDP1 cell noCPT
Cc1cccc(OCCCn2c(CCNC(=O)C3CCCCC3)nc3ccccc32)c1	.	13µM*	.	.	.	12µM*
O=C(COc1ccc2oc3c(c2c1)CCCC3)Nc1ccc(Br)cc1	.	15µM*	.	.	.	?
CCOC(=O)C1CCCN(S(=O)(=O)c2ccc(F)c(C(=O)Nc3ccc(F)c(F)c3)c2)C1 (stereo not given)	-66*	23µM*!	?	-3%	9%	16µM*
COc1ccccc1NC(=O)CC1Sc2ccc(C(F)(F)F)cc2NC1=O (stereo not given)	.	-19%	.	.	.	-23%
Cc1noc(C)c1CC(=O)Nc1ccc2c(c1)OCO2	-1	19%	?	.	.	1%
CNc1cncc(-c2cccc(C(=O)NC3CC3)c2)n1	-14	?	.	.	.	?
CC(=O)N(\C=C/C=C/C=C1\Sc2ccccc2C1=O)c1ccccc1	2	29µM*	?	9%	-27%	13µM*
O=C(Cn1c(C(=O)OCCO)cc2ccccc21)c1ccccc1	21	8.2µM*	15%	0%	-1%	?
COC(=O)C[C@H]1C=C[C@H](NC(=O)C2CCOCC2)[C@@H](CO)O1	23	6%	.	.	.	3%
Cc1cc(C)c2c(c1)CC(C)(C)CC2=O	19	25%	.	.	.	1%
CC12CCC(c3c(C(=O)Nc4nccs4)nn(-c4ccccc4)c31)C2(C)C (stereo not given)	-21	16µM*	?	-81%	?	18µM*
COC(=O)c1ccc(C(NC(=O)OCc2ccccc2)/C(=C/[C@@H](C)C(=O)NCCF)c2cccnc2)cc1 (stereo not given in full)	.	.	.	1%	13%	.
CCCCOC(=O)CSc1nnc(-c2ccccc2)o1	.	8%	.	.	.	-20%
O=C(NNC(=S)NCc1ccco1)c1ccccc1Br	-7	?	1%	-20%	0.89µM*	?
COc1ccc([C@H]2CC(=O)C=C(c3ccc(C(F)(F)F)c(C(F)(F)F)c3)C2)cc1OC	-78*	?	?	.	.	?
CN(C)c1ccc(C(CNC(=O)COc2ccccc2)N2CCOCC2)cc1 (stereo not given)	.	-15%	.	.	.	-24%
CCn1c(SCc2ccccc2Cl)nc2nc3c(cc2c1=O)CCCC3	?	16µM*	?	?	11µM*	23µM*
S=C1NC2(CCCCCC2)N=C1c1ccccc1	16	-24%	-13%	?	2µM*	?
O=C(CC1(O)C(=O)N(Cc2ccccc2Cl)c2ccccc21)c1ccco1 (stereo not given)	35	3.3µM*	-15%	3%	17%	3.7µM*
O=[N+]([O-])c1cccc(-c2nnc(-c3ccccc3F)o2)c1	5	-11%	?	-2%	-1%	15%
CC(Oc1cccc(Cl)c1)C(=O)Nc1cc(S(=O)(=O)N2CCOCC2)ccc1N1CCCCC1 (stereo not given)	25	?	-14%	.	.	21µM*
CCNC(=S)Nc1ccc(Oc2ccccc2)cc1	-2	?	.	.	.	18µM*
CCOc1cc(/C=C2\SC(=Nc3ccc(CC)cc3)NC2=O)ccc1OCC(=O)O	18	-3%	-7%	-4%	17%	-8%
CCOc1ccc(NC(=S)/C(=C(\[O-])c2ccc(C)c([N+](=O)[O-])c2)[n+]2ccccc2)cc1	13	?	10%	2%	-17%	15µM*
COC(=O)/C=c1/s/c(=C(/C#N)C(=O)N2CCCCC2)n(-c2ccccc2)c1=O	5	-20%	?	0%	-4%	?
SMILES	IL-1B inflam inh	DT40 TDP1 CPT	ELG1 DNA repair	VP16 counter	RORgamma inh	TDP1 cell noCPT
CN(C)CCCN(C(=O)c1ccc2c(c1)OCCO2)c1nc2ccccc2s1	.	?	.	.	.	16µM*
COC(=O)NC(CCc1ccccc1)C(C(C)=O)C(=O)OC (stereo not given)	.	.	.	13%	29%	.
CC(C)CCn1nnc2sc(-c3ccccc3)cc2c1=O	.	-8%	.	.	.	-21%
CN(C)c1ccnc(Oc2ccccc2)c1C#N	0	?	?	1%	11%	-20%
COc1ccc(NC(=O)Nc2sc(=S)n(C)c2C)cc1	-13	?	5%	0%	?	?
CN(Cc1cn(Cc2cccc(Cl)c2)nn1)C1CN(Cc2cn(Cc3cccc(Cl)c3)nn2)S(=O)(=O)C1 (stereo not given)	0	?	.	.	.	?
COc1ccc2c(CC(=O)N3CCN(S(=O)(=O)c4ccc(F)cc4)CC3)coc2c1	0	-19%	2%	.	.	-7%
Cc1ccccc1CC(=O)N1CCN(S(=O)(=O)c2ccc(Cl)s2)CC1	-12	-23%	?	.	.	-28%
COc1ccc(-n2cnnc2SCC(=O)Nc2cc(S(=O)(=O)N3CCCCC3)ccc2C)cc1	-30	?	?	2%	?	-14%
COc1cccc(CNC(=O)c2cc(C3CC3)nc3c2cnn3C(C)C)c1	-53*	?	?	.	.	?
CNC(=O)CSc1nnc(-c2ccccn2)n1Cc1ccco1	4	-4%	5%	-10%	1%	18%
CCC(C)N(C(=O)Cn1nnc(-c2ccc(Cl)cc2)n1)C1CCS(=O)(=O)C1 (stereo not given)	0	-16%	16%	.	.	5%
CCOC(=O)C1CCN(C(=O)COC(=O)CNC(=O)c2ccc(C(C)(C)C)cc2)CC1	8	-12%	5%	.	.	-13%
C=CCN1C(=O)C(Cc2ccc(Br)cc2)S/C1=N\N=C\c1ccco1 (stereo not given)	-2	-16%	6%	-18%	14µM*	?
